Data as given in PubChem BioAssay (NCATS).
Results filed as inconclusive are left out. Values without a mark were called inactive. The call rests on the fitted dose curve; in most records, active means well fitted curve in the direction sought with a large enough effect; inconclusive means small, poorly fitted or top-dose-only effect, or another doubt; inactive means no such curve, though single readings can be large or run the other way. Residues, ends and D or L forms follow the SMILES beside them. *: point of attachment. Cbz = O=C(OCc1ccccc1)*

Experiment: Cytometric Cell-Based qHTS for Inhibitors of the mTORC1 Signaling Pathway in MEF (Tsc2-/-, p53-/-) Cells (AID 2660);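 further: Tsc2 and p53 null MEFs carrying empty vector with compound for 24 h; percent of cells above a phospho-rpS6 to PI ratio cutoff in each well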
Conditions: mTORC1 pathway cytometry; series mostly up to 38.3 µM; activity change, negative = inhibition: at the top concentration
From the text: NIH Molecular Libraries Probe Production Centers Network [MLPCN]
NIH Chemical Genomics Center [NCGC]
Assay Submitter (PI): Blenis, John; Hoffman, Greg; Harvard University
NCGC Assay Overview: The mammalian target of rapamycin (mTOR) is an intracellular serine/threonine kinase Aberrant regulation of mTOR signaling plays a causative role in a number of human diseases, including cancer, benign tumors such as lymphangioleiomyomatosis (LAM) and Tuberous Sclerosis Complex (TSC), and metabolic diseases such as diabetes and obesity. This project aims to identify inhibitors of ribosomal protein S6 (rpS6) phosphorylation. The phosphorylation of rpS6 is a key event downstream of mTOR activation. The assay uses a phospho-specific antibody of phospho-rpS6 to detect inhibitors of mTOR activation. Mutations in the Tsc1 and Tsc2 genes are the underlying genetic lesions responsible for TSC, causing constitutive activation of the mTORC1 pathway and leading to profound effects on cell metabolism. Aberrant metabolism in cancer has recently received significant attention as a target to develop therapeutic agents in the treatment of cancer.1 As Tsc2-/- cells have lost the ability to respond to energy and growth factor deprivation, these cells are unable to properly down regulate cellular biosynthetic processes in response to metabolic stress, and are thus extremely sensitive to glucose deprivation-induced death.2 A central goal of this project is to explore the unique cell survival and metabolic properties of cells with Tsc1 or Tsc2 by screening for compounds that selectively target the Tsc2-/- MEFs by screening both Tsc2-/- and WT MEF cell lines. We hope to better understand these aspects of TSC physiology in order to exploit them for therapeutic benefit.
NCGC Acumen Assay Protocol Summary:
For quantitative high throughput analysis of mTORC1 signaling, we developed a cell-based assay for immuno-fluorescence based detection of rpS6 phosphorylation on the Acumen Explorer that will be used a platform for the primary small molecule screen. Mouse embryonic fibroblasts (MEFs) are cultured in 1536-well plates using DMEM + 10% FBS. Twenty-four hrs after plating, test compounds (solubilized in DMSO) are delivered and incubated with the cells for 24 hrs at 37 degree Celsius. Following the incubation, media with compound is aspirated and the cells are fixed in 4% paraformaldehyde (PFA) containing PBS + 0.2% TX-100. Next, PFA is aspirated, cells are washed two times with PBS plus 0.2% TX-100 and the cells are blocked for 1 hr at room temperature (blocking buffer: LiCOR Blocking Buffer plus 0.2% TX-100). This is followed by aspiration and staining with Alexa-488 conjugated-phospho-rpS6 Ser235/236 antibody for 2 hours at room temperature (Cell Signaling Technology # 4803, 1:50 dilution in blocking buffer). Cells are washed two times with PBS plus 0.2% TX-100, and stained with 10 uM propidium iodide (PI) for 20-25 minutes for cell number measurement (1:500 dilution of Hoescht staining is also added for IN Cell imaging). The plates are scanned on the Acumen Explorer laser scanning instrument (TTP Labtech) using the 488nm laser for simultaneous excitation of the Alexa-488 and PI. The fluorescence emission from the Alexa-488 conjugated rpS6 phospho-235/236 antibody staining is selected using a […] band pass filter. Fluorescence emission from the PI stain is selected using a 575-640 nm band pass filter. The normalized phospho-S6 staining is calculated as the ratio of the integrated Alexa 488 intensity divided by the integrated PI intensity for the single concentration rapamycin control (7.5 nM) and DMSO columns. […] Inhibition of the pathway is defined based on the normalized phospho-S6 intensity in rapamycin treated cells. […]

Compound | activity change, negative = inhibition [%]
c1ccc(CN2CCC3(CCCc4ccccc43)CC2)cc1 | -5.96
Oc1cc2c(cc1O)C(c1ccccc1)CNCC2 (stereo not given) | 6.88
NC1(C(=O)O)CCc2cc(C(=O)O)ccc21 (stereo not given) | 0.0661
COCc1nc2c([nH]1)c(=O)n(C)c(=O)n2CC(C)C | -20.3
CC(C)NC[C@H](O)COc1cccc2ccccc12 | 0.0828
COc1ccccc1N1CCN(CCCNc2c(C)c(=O)n(C)c(=O)n2C)CC1 | 9.56
Cn1c(=O)c2c(nc(/C=C/c3cccc(Cl)c3)n2C)n(C)c1=O | 8.51
Cc1nc2c(OCc3ccccc3)cccn2c1CC#N | -4.48
NC(=O)CC[C@H](N)C(=O)O | -11.7
c1ccc(C(NCCNC(c2ccccc2)c2ccccc2)c2ccccc2)cc1 | -15.8
COc1ccc(CCN(C)CCc2ccc(OC)c(OC)c2)cc1OC | 5.63
CCCCCC(O)CCCC(=O)O (stereo not given) | 1.38
CC(N)=NCCCC[C@@H](N)C(=O)O | -4.1
CCCc1c(OCCCOc2ccc(OCC(=O)O)cc2)ccc(C(C)=O)c1O | 1.94
N=C(N)c1ccccc1 | 0.489
Cc1cc2c(cc1Cl)N(C(=O)Nc1ccnc3ccccc13)CC2 | 1.95
Nc1ncnc2c1nc(Br)n2C1OC2COP(=O)(O)O[C@@H]2C1O (stereo not given in full) | -1.06
C#CC(N)CCC(=O)O (stereo not given) | 0.492
CCCn1c(=O)c2[nH]c(C3CCCC3)nc2n(CCC)c1=O | 5.59
C=CCNc1ncnc2ccc(Br)cc12 | 0.392

Compound | activity change, negative = inhibition [%]
CC#CCOC(=O)c1c(C)nc2sc3c(c2c1N)CCC(O)C3 (stereo not given) | -21.4
CNCCNS(=O)(=O)c1cccc2cnccc12 | 0.093
O=c1cc(-c2ccccc2)[nH]c2nc(Cl)ccc12 | -23.3
O=C(O)C1=CCNCC1 | 4.63
CSC(=N)N | 7.34
O=C1NC(=O)c2cc(Nc3ccccc3)c(Nc3ccccc3)cc21 | 7.71
[N-]=[N+]=Nc1ccc(C(=O)CSC[C@H](NC(=O)CC[C@H](N)C(=O)O)C(=O)NCC(=O)O)cc1 | -4.82
CC(=O)O[C@H]1Cc2ccccc2N(C(N)=O)c2ccccc21 | 1.46
Nc1ncnc2c1ncn2C1CCCC1 | 8.39
NC(N)=NC(N)=Nc1cccc(Cl)c1 | -8.07
N=C(N)SCCc1cnc[nH]1 | 5.48
CC(C)[C@H](NC(=O)OCc1ccccc1)C(=O)N[C@H](C=O)Cc1ccccc1 (Cbz-Val-Phe-aldehyde) | 3.29
O=C(O)/C=C/c1cnc[nH]1 | 3.8
c1ccc2c(c1)CC(N1CCN(c3cccc4c3OCCO4)CC1)C2 | -0.676
Cc1nc2n(c(=O)c1CCN1CCC(c3noc4cc(F)ccc34)CC1)CCCC2O (stereo not given) | -11.2
CCCCCCN(CCCCCC)C(=O)Cc1c(-c2ccc(F)cc2)[nH]c2ccccc12 | 13.7
CC(/C=C/c1cccc(Oc2ccc(F)cc2)c1)N(O)C(N)=O (stereo not given) | 7.63
O=C1Nc2ccc(I)cc2/C1=C/c1cc(Br)c(O)c(Br)c1 | -5.88
Cn1cc(C(F)(F)F)nc1-c1ccc(OCC(O)CNCCOc2ccc(O)c(C(N)=O)c2)cc1 (stereo not given) | 3.77
Cn1c(=O)[nH]c2ncn(C)c2c1=O | -2.76
